In the library only some 7.5% were active in any assay of this set; here they are far more common.
FLuc counter = qHTS profiling assay for firefly luciferase inhibitor/activator using purifed enzyme and Km concentrations of substrates (counterscreen for miR-21 project); 360,000 compounds, 6.9% hits; purified FLuc, Km substrates, luminescence inhibition; AID 588342, 2011; Luciferin 4-monooxygenase (Photinus pyralis), P08659; Potency, µM (titrated, usually from 57.5 µM), for inactives: top-dose activity change, negative = inhibition, actives largely listed as inhibitors;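 note: plate controls were vehicle for no effect and reference inhibitor for full effect; nearly all actives have a fitted effect of over 55% in size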
Target sequence (P08659 whole entry, looked up): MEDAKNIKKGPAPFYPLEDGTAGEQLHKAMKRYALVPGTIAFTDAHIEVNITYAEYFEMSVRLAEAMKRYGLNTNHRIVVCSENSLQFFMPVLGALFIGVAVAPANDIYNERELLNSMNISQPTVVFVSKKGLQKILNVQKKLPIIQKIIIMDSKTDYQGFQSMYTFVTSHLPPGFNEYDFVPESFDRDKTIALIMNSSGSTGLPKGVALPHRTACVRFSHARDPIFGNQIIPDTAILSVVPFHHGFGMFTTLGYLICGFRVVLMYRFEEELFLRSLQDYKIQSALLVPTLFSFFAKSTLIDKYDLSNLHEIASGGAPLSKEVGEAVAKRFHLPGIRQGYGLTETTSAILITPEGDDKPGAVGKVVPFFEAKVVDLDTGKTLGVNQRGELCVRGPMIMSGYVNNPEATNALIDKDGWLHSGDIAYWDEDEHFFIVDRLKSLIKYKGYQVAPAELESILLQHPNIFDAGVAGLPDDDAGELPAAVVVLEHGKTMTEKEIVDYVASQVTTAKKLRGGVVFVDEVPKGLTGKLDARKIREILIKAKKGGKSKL
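Purified P. pyralis luciferase (10nM final) with 10uM D-luciferin and 10uM ATP (Km levels) in 50mM Tris acetate pH 7.5, 10mM Mg acetate, 0.01% Tween-20, 0.05% BSA; qHTS 6-point titration, ~60 µM downward; luminescence read.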
ELG1 genotoxic = qHTS screen for small molecules that induce genotoxicity in human embryonic kidney (HEK293T) cells expressing luciferase-tagged ELG1; HEK293T ELG1-luciferase reporter, luminescence, 16 h; Potency, µM (highest dose often 46 µM), without a hit: at the top dose activity change, positive = activation, most hits filed as activators; 330,000 compounds, 1.3% hits; AID 504466, 2011; note: % of control where 0% means no effect; nearly all actives have a fitted effect of over 60% in size
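Genotoxicity was scored as increased ELG1-luciferase reporter signal, measured by ONE-Glo luminescence (30 min, room temperature). Compound or vehicle exposure of the HEK293T reporter cells lasted 16 hr at 37°C.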
SMN2 splice enh = qHTS Assay for Enhancers of SMN2 Splice Variant Expression | AID 1458, 2008 | HEK293 SMN2-luciferase splicing reporter, luminescence, 30-36 h | 210,000 compounds, 2.8% hits | Potency, µM (highest dose often 46.1 µM), inactives show at the top dose activity change, positive = activation, hits mostly activators; note: % of control where 0% means no effect; nearly all actives have a fitted effect of over 55% in size
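HEK293 cells carry an SMN2 […]–luciferase reporter in which exon 7 inclusion puts luciferase in frame. Cells were plated 10-12 h before compound addition, then incubated 30-36 h at 37C. ONE-Glo luminescence was read; sodium butyrate at 4.5 mM final served as control.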
Rab9 prom act = qHTS Assay for Rab9 Promoter Activators | Huh7 Rab9 promoter-luciferase reporter, luminescence, 24 h | Potency, µM (titrated, usually from 9.22 µM), for inactives: at the highest dose activation, negative = inhibition, actives largely listed as activators | 320,000 compounds, 2.8% hits; note: % of control where 0% means no effect; nearly all actives have a fitted effect of over 60% in size
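Steps: seed 1500 Huh7 Rab9-luc cells per well, rest 2 h at 37 °C; add compound in DMSO; incubate 24 h; add luciferase reagent, 10 min ambient; read luminescence.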
NPC1 prom act = qHTS Assay for NPC1 Promoter Activators. Potency, µM (top dose mostly 9.22 µM), inactives show at the highest dose activation, actives largely listed as activators. Huh7 NPC1 promoter luciferase reporter, 24 h. 320,000 compounds, 2.4% hits; note: % of control where 0% means no effect; nearly all actives have a fitted effect of over 60% in size
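Stable NPC1-promoter luciferase Huh7 line; cpd (DMSO) 24 h, 37 °C, 5% CO2; Amplite luciferase reagent 10 min RT; luminescence readout. qHTS format.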
Luc counter = Counterscreen for Luciferase (Kinase-Glo TM) Inhibition; AID 1379, 2008; 200,000 compounds, 0.28% hits; Potency, µM (series often up to 38.3 µM), for inactives: top-dose activity change, negative = inhibition, hits mostly inhibitors; Kinase-Glo luciferase, ATP luminescence, 8 min; note: % is set by controls: 0 for no effect and ±100 for the full control effect; nearly all actives have a fitted effect of over 60% in size
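Compound is pinned into ATP-containing buffer (10 uM ATP, imidazole pH 7.2, 7 mM MgCl2). Kinase-Glo luciferase reagent is then added. Light output is recorded following an 8-min room-temperature incubation.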
Numbers without * were called inactive; ? = inconclusive; . = no result shown; [ ] = remark or other dose. Calls come from the whole dose curve; as a rule, active = well fitted curve in the direction sought with a large enough effect; inconclusive = small, poorly fitted or top-dose-only effect, or another doubt; inactive = no such curve, though single readings can be large; an effect the other way counts as inactive or inconclusive. Potency is the fitted concentration of half-maximal effect.

SMILES	FLuc counter	ELG1 genotoxic	SMN2 splice enh	Rab9 prom act	NPC1 prom act	Luc counter
O=c1c(O)c(-c2ccccc2)oc2ccccc12	.	.	-36%	.	.	-3%
S=c1[nH]nc(-c2cccs2)n1/N=C/c1c(Cl)cccc1Cl	?	7%	-2%	-8%	0%	-1%
O=C(Nc1ccccc1O)c1c(O)c2c([nH]c1=O)CCCC2	7.6µM*	?	18µM*	3.5µM*	?	-3%
CCn1c(/C(C#N)=C/c2ccccc2Cl)nc2ccccc21	5.4µM*	.	.	.	.	.
Cc1ccc(NC(=O)c2ccc(CSc3ccccn3)cc2)cc1	?	1%	-6%	?	?	-3%
CS(=O)(=O)N1CCc2cc(C(=O)N3CCCCC3)ccc21	-4%	-4%	-10%	0%	0%	-1%
CN(C)c1ccc(-c2c(-c3ccc4c(c3)OCO4)noc2-c2ccsc2)cn1	?	-1%	.	9%	10%	.
N#CC1(NC(=O)COC(=O)c2ccccc2SCC(=O)N2CCCC2)CCCCC1	1%	-7%	.	-5%	3%	.
CC(C)c1ccc(/C=N/N2CCN(c3ccccn3)CC2)cc1	?	3%	.	?	?	.
Cc1ccc2c(=O)c(C(=O)NCc3cccs3)c[nH]c2c1	17µM*	16%	-1%	?	17%	-4%
CC(C)OC(=O)CSc1nc2ccccc2s1	24µM*	?	-20%	-1%	1%	-6%
Cc1cccc(C(=O)N=c2sccn2C)c1[N+](=O)[O-]	15µM*	10µM*	.	?	2.8µM*	.
COc1ccccc1C/C(N)=N/OC(=O)c1ccco1	-2%	-1%	.	-1%	1%	0%
CCN1C(=O)/C(=C/C=C2/SCCN2C)SC1=S	0.85µM*	?	?	0.45µM*	0.45µM*	-18%
CC(NC(=O)c1cc(COc2cccc(C(F)(F)F)c2)on1)c1nccs1 (stereo not given)	15µM*	?	.	2.8µM*	?	.
COc1ccc(C2CC(=O)NC(NC(=O)c3ccc(Br)cc3)=N2)c(OC)c1OC (stereo not given)	-1%	.	.	.	.	.
O=C(c1ccc2c3n(nc2c1)-c1ccc(Cl)cc1CO3)N1CCOCC1	9.5µM*	18µM*	.	?	2µM*	.
Nc1c(-c2cccs2)cnn1-c1nc(-c2ccc(F)cc2)cs1	7.6µM*	5%	-6%	?	?	-1%
CC(C)C(=O)Nc1ccc2nn(-c3ccccc3)nc2c1	0.67µM*	1.2µM*	7.9µM*	0.14µM*	0.22µM*	-1%
CCOc1ccc(NC(=O)Nc2ccon2)cc1	24µM*	?	.	?	25%	.
Cc1ccccc1OCC(=O)N/N=C/C=C/c1ccccc1	-9%	3%	11%	-5%	0%	1%
CCOC(=O)c1c(NC(=O)c2cccs2)sc(CC)c1-c1cccs1	1%	-1%	-19%	3%	-3%	0%
Cc1ccc(S(=O)(=O)N(CC(=O)Nc2ccc(C(N)=O)cc2)C(=O)N2CCN(C)CC2)cc1	-1%	3%	.	3%	2%	.
O=C(N/N=C/c1cn(-c2ccccc2)nc1-c1cccs1)c1ccncc1	11µM*	-2%	2%	-2%	0%	-11%
Cn1cc(C(=O)N2CCc3ccccc32)cn1	?	14%	?	?	21%	-10%
CC(=O)/C=C\c1ccccc1OC(=O)c1cc2ccccc2oc1=O	-4%	2%	.	-2%	-6%	.
Cc1cc(C(=O)N2CCN(c3cccc(Cl)c3)CC2)c2c(C)nn(-c3ccccc3Cl)c2n1	-1%	.	3%	.	.	.

Screens from PubChem BioAssay.
